Assay [1] deals with Mast/stem cell growth factor receptor Kit (Homo sapiens) (UniProt P10721). As to conditions: at 1 µM; call rule not given here.
Assay [2] shares this target. As to conditions: at 10 µM.
The target of assay [3] is Proto-oncogene tyrosine-protein kinase Src (Homo sapiens) (UniProt P12931). The settings on record: at 1 µM.
For assay [4] the target is unchanged. The settings on record: at 10 µM.
The target in assay [5] is Serine/threonine-protein kinase mTOR (Homo sapiens) (UniProt P42345). The settings on record: at 1 µM.
The target is the same in assay [6]. The settings on record: at 10 µM.
For assay [7] the target is unchanged. As to conditions: at 1 µM. This is another data set of the same source.
Assay [8] shares this target. As to conditions: at 10 µM. This is another data set of the same source.
The target of assay [9] is T1, Eukaryotic elongation factor 2 kinase (Homo sapiens) (UniProt O00418).
T1 sequence (whole entry): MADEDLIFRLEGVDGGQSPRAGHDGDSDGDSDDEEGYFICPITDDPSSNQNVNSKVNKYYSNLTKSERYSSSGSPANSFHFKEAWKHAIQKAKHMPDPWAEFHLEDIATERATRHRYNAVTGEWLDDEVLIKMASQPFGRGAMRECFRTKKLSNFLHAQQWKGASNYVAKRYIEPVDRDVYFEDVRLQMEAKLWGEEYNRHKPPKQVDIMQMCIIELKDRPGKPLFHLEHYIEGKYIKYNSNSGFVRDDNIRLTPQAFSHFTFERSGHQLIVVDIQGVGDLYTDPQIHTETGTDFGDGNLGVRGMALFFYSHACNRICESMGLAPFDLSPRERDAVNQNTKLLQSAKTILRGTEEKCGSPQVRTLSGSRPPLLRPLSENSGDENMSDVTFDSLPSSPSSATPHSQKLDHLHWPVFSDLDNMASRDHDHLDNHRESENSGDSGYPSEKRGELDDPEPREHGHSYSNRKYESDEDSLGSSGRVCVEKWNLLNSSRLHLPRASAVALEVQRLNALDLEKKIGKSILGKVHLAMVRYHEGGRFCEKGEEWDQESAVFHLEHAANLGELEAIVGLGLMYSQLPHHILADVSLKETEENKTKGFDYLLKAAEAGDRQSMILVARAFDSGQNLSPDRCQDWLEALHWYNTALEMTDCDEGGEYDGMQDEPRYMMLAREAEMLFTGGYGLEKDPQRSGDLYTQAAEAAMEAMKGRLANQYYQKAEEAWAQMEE
As to conditions: at 1 µM.

Assay [10] addresses T1, Eukaryotic elongation factor 2 kinase (Homo sapiens). As to conditions: at 10 µM.

These results are taken from ChEMBL document CHEMBL2218924, “A broad activity screen in support of a chemogenomic map for kinase signalling research and drug discovery” (Biochem J, 2013).

Chain of Proto-oncogene tyrosine-protein kinase Src (Homo sapiens) (P12931 2-536 limits assumed): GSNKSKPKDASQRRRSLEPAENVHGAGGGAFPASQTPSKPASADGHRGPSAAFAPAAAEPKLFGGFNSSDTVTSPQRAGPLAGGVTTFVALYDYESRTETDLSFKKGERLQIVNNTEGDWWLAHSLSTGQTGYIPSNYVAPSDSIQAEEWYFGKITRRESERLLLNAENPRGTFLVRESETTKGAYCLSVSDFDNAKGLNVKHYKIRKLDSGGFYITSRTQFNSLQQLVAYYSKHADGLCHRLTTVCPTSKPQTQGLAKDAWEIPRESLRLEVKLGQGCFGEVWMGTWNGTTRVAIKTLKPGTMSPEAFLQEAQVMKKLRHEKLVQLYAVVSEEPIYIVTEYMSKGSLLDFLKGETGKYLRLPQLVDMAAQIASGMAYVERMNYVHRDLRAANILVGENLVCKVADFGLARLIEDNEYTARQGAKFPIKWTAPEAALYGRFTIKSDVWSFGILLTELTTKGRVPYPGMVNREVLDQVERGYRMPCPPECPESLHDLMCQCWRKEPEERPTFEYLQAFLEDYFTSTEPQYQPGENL
Chain of Mast/stem cell growth factor receptor Kit (Homo sapiens) (P10721 whole entry): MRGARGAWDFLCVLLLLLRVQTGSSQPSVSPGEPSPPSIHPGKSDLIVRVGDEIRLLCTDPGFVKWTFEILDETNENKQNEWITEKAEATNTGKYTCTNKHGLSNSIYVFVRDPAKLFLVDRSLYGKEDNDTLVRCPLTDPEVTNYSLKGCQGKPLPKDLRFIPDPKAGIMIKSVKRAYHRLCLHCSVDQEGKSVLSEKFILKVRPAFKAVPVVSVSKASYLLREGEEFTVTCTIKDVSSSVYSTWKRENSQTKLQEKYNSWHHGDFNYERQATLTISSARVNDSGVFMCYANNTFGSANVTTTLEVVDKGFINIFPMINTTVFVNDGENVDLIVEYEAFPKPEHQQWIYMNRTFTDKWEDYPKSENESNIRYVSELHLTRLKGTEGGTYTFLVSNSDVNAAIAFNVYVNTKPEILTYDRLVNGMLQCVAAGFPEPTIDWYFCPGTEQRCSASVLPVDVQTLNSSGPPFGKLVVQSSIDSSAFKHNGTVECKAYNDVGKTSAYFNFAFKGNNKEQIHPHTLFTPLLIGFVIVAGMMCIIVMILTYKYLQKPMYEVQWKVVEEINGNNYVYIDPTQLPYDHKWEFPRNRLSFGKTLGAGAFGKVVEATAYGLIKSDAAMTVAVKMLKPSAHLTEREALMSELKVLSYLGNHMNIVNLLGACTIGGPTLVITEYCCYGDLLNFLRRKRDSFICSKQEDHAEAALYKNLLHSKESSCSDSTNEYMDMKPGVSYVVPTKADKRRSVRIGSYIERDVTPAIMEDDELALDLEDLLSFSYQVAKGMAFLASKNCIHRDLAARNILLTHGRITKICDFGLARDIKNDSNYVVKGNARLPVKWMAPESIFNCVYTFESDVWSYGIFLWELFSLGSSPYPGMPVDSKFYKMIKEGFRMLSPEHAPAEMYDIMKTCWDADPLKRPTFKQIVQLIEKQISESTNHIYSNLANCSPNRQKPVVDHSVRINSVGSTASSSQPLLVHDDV

Consider `O=C1c2ccccc2-[n+]2ccc3c([nH]c4ccccc43)c21`, for which the residual activity in assay [1] amounted to 106%; in assay [2], 97%; in assay [3], 111%; in [4], 91%; in [5], 103%; in [6], 103%. In addition, the figures for the residual activity in assay [7] and in assay [8] were 116% and 101%, respectively.

Regarding `O=c1cc(-c2cccc3c2Sc2ccccc2S3)oc(N2CCOCC2)c1`, the residual activity in assay [1] is 99%; in assay [2] it was 102%; in [3], 89%; in assay [4], 92%; in assay [5] it was 98%; in [6], 74%. The residual activity in assay [7] was determined as 89%; in assay [8], 60%.

On to `Oc1ccc(Nc2nc(-c3ccc(Cl)cc3)cs2)cc1`, for which the residual activity in assay [1] turned out to be 110%; in assay [2], 76%; in assay [3], 116%; in assay [4] it was 93%; in assay [5], 102%; in assay [6], 83%. The residual activity is 103% in assay [7] and 106% in [8].

Take `Cn1cc(/C=C2\C(=O)Nc3ccc(S(N)(=O)=O)cc32)c2ccccc21`: the residual activity in [1] was determined as 69%; in assay [2], 17%; in [3] it was 49%; in assay [4], 25%; in [5], 106%; in assay [6], 99%. For the same molecule, the residual activity in assay [7] amounted to 104%; in assay [8] it was 102%.

As for `CCOc1cc2ncnc(Nc3cccc(Br)c3)c2cc1OCC`, the residual activity in assay [1] was 108%; in [2], 101%; in assay [3], 53%; in assay [4], 14%; in assay [5] it was 110%; in assay [6], 106%. The residual activity turned out to be 94% in assay [7] and 100% in assay [8].

As for `Nc1nc(Nc2ccc(S(N)(=O)=O)cc2)nn1C(=S)Nc1c(F)cccc1F`, the residual activity came to 100% in assay [1]; 66% in assay [2]; 23% in [3]; 1% in assay [4]; 108% in assay [5]; 89% in assay [6]. The results for the residual activity in [7] and in [8] were 128% and 94%, respectively.

For `O=c1c2ccccc2[nH]c(=S)n1CCN1CCC(=C(c2ccc(F)cc2)c2ccc(F)cc2)CC1`, the residual activity in assay [1] turned out to be 106%; in [2], 89%; in assay [3], 85%; in assay [4], 97%; in assay [5] it was 78%; in [6], 85%. Moreover, the residual activity in assay [7] is 107%; in assay [8] it was 69%.

On to `NC(=O)c1ccc2[nH]c(-c3ccc(Oc4ccc(Cl)cc4)cc3)nc2c1`, for which the residual activity in assay [1] was 106%; in assay [2] it was 90%; in assay [3], 108%; in [4] it was 92%; in assay [9] it was 89% (inactive); in assay [10], 140%. Also, the residual activity was determined as 123% in assay [5], 96% in assay [6], 113% in assay [7] and 110% in assay [8].

`O=C1NC(=O)/C(=C\c2ccc3nccnc3c2)S1`: the residual activity was 106% in assay [1]; 102% in assay [2]; 86% in assay [3]; 103% in assay [4]; 99% (inactive) in assay [9]; 91% in assay [10]. Besides, the residual activity was 46% in assay [5], 51% in assay [6], 90% in assay [7] and 36% in assay [8].

For the molecule `COc1cc2ncnc(N3CCN(C(=O)Nc4ccc(Oc5ccccc5)cc4)CC3)c2cc1OC`, the residual activity in [1] was 37%; in [2] it was 7%; in [3], 95%; in assay [4], 97%; in assay [5], 107%; in assay [6] it was 102%. The residual activity stood at 98% in assay [7] and 99% in assay [8].

For the molecule `Ic1cccc(CSc2nnc(-c3ccncc3)o2)c1`, the residual activity in assay [1] is 97%; in assay [2], 102%; in assay [3] it was 113%; in [4], 83%; in assay [5] it was 108%; in [6] it was 102%. Moreover, the residual activity was 108% in assay [7] and 109% in assay [8].

Take `CO[C@@H]1[C@H](N(C)C(=O)c2ccccc2)C[C@H]2O[C@]1(C)n1c3ccccc3c3c4c(c5c6ccccc6n2c5c31)C(=O)NC4`: the residual activity in [1] stood at 65%; in [2], 39%; in [3] it was 40%; in assay [4] it was 24%; in assay [5], 95%; in [6], 103%. The residual activity was 107% in [7] and 83% in [8].

Consider `O=Nc1c(-c2c(O)[nH]c3ccccc23)[nH]c2ccccc12`, for which the residual activity in assay [1] was 20%; in [2], 2%; in assay [3], 35%; in assay [4] it was 5%; in [9], 109% (inactive); in [10] it was 93%. Also, the residual activity was 100% in assay [5], 98% in assay [6], 117% in assay [7] and 89% in [8].

For `COc1ccc(OC)c2c(=S)c3ccccc3[nH]c12`, the residual activity in assay [1] turned out to be 93%; in assay [2], 93%; in assay [3], 118%; in assay [4], 93%; in assay [5], 100%; in assay [6], 84%. Also, the figures for the residual activity in assay [7] and in [8] were 119% and 76%, respectively.

For the molecule `O=C1NC(=O)c2cc(Nc3ccc(F)cc3)c(Nc3ccc(F)cc3)cc21`, the residual activity in [1] came to 113%; in assay [2], 99%; in assay [3], 74%; in assay [4], 51%; in [5] it was 90%; in assay [6], 85%. The results for the residual activity in [7] and in [8] were 73% and 85%, respectively.

In the case of `O=C(O)c1ccc2c3c1cccc3c(=O)n1c3ccccc3nc21`, the residual activity in assay [1] was determined as 122%; in assay [2] it was 119%; in assay [3] it was 120%; in assay [4] it was 95%; in assay [5] it was 105%; in [6] it was 59%. Moreover, the residual activity in assay [7] was 98%; in assay [8], 39%.

In the case of `Oc1n[nH]c2nnc(-c3c(-c4ccccc4)nn4ccccc34)cc12`, the residual activity was determined as 94% in assay [1]; 104% in [2]; 95% in assay [3]; 87% in [4]; 97% in assay [5]; 76% in assay [6]. Moreover, the residual activity in [7] was 102%; in [8], 76%.

On to `COc1cc2ncnc(Nc3ccc(Oc4ccccc4)cc3)c2cc1OC`, for which the residual activity in [1] is 109%; in assay [2], 60%; in assay [3] it was 36%; in assay [4], 24%; in assay [9], 92% (inactive); in [10], 132%. Further, the residual activity worked out at 90% in assay [5], 95% in [6], 80% in assay [7] and 95% in assay [8].

Broadly, the residual activity is the signal under treatment as a percentage of the control signal.
